The structures appear in SMILES notation. In all, about 340,000 compounds went through this assay and about 990 (0.29%) were called active. Cut-off read from the data, not from the text of the source: active = activation above about 18%; inactive = the rest. Shown is part of a subset that was picked to be rich in actives.

For the experiment, the target named is Mu-type opioid receptor (Homo sapiens) + Delta-type opioid receptor (Homo sapiens) (UniProt P35372+P41143). Kind of experiment: inducers of mu-delta opioid receptor heterodimers – cell-based, luminescence, primary screen (AID 504326).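 Note: 0% = vehicle-treated cells and 100% = reference agonist.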 The note with it: cells, OPRM1-OPRD1 heterodimerization, at 9.3 µM, stronger effect = higher value.
Sequence of Mu-type opioid receptor (Homo sapiens) + Delta-type opioid receptor (Homo sapiens) (P35372 whole entry, looked up): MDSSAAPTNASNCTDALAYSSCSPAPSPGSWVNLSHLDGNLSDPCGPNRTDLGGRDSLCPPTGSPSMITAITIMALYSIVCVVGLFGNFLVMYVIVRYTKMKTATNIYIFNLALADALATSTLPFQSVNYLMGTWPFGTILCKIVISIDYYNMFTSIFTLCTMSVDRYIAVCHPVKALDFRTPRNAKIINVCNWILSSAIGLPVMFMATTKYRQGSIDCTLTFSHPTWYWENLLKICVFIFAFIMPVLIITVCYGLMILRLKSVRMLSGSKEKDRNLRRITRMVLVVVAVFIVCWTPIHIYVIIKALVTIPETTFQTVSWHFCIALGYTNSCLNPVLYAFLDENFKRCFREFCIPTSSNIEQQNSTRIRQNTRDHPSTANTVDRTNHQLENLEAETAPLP
Sequence of Mu-type opioid receptor (Homo sapiens) + Delta-type opioid receptor (Homo sapiens) (P41143 whole entry, looked up): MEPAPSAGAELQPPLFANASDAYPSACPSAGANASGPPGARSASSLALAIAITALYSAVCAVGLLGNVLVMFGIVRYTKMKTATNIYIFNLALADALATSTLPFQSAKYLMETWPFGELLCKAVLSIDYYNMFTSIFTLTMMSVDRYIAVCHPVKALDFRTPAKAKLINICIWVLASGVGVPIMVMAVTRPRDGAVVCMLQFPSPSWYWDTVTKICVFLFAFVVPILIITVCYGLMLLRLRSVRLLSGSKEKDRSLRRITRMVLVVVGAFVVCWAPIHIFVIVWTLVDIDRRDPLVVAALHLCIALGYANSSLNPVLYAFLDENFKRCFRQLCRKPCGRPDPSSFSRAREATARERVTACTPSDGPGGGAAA
For `CC(=O)c1ccc(NC(=O)C(C)NCc2ccc(Cl)cc2)cc1` (stereo not given), the activation is -0.65% (inactive).
In the case of `CCS(=O)(=O)c1ccc(O)c(NC(=O)COc2ccc(Cl)cc2)c1` it was -5.16% (inactive); in that of `O=C1N/C(=C/c2cccs2)C(=O)N1Cc1ccc(F)cc1`, 18.9% (active); in that of `C[C@H]1CCC(=O)N([C@H](CSc2ccccc2)Cc2ccccc2)CC1`, 2.5% (inactive).
For `CCC(C(=O)OCC(=O)Nc1ccccc1-c1ccccc1)c1ccccc1` (stereo not given) the value was 12.4% (inactive).
For `COc1ccc(C2Nc3ccccc3C(=O)N2Cc2ccccc2)cc1Cn1nnc2ccccc21` (stereo not given) the value was 15.1% (inactive); for `COc1ccc(NC(=O)CN2C(=O)COc3ccc(S(=O)(=O)N4CCOCC4)cc32)c(OC)c1`, -1.21% (inactive).
For the molecule `O=C1C=C(NS(=O)(=O)c2ccccc2)C(=O)c2ccccc21`, the activation is 1.48% (inactive).
With `CC(OC(=O)/C=C/c1ccccc1)C(=O)Nc1ccc(C(N)=O)cc1` (stereo not given), the activation is 34.1% (active).
In the case of `CCOc1cc(S(=O)(=O)NC2CC(C)(C)NC(C)(C)C2)ccc1F` it was -2.58% (inactive).
Consider `COc1cc2c(cc1OC)CC1(CCCCC1)N=C2`, for which the activation is -3.02% (inactive).
On to `CCOC(=O)C1=C(O)/C(=C/c2ccc(OCC(=O)Nc3ccc(C)cc3)cc2)N=C1C`, for which the activation is 40.8% (active).
As to `O=C(CC(NC(=O)c1ccccc1)c1ccccc1)Nc1ccc(F)c(F)c1` (stereo not given), the activation is 1.24% (inactive).
Regarding `CCOC(=O)c1c(NC(=O)CNC2CCCc3ccccc32)sc(C(N)=O)c1C` (stereo not given), the activation is 9.2% (inactive).
For `O=S(=O)(c1ccc(Br)cc1)N1CCC(c2nc3ccccc3[nH]2)CC1` the value was 1.07% (inactive).
For `COc1cccc(NC(C)=[N+](C)CCNS(=O)(=O)c2ccc(Cl)cc2)c1` the value was -2.81% (inactive); for `CCOc1ccc(NC(=O)CCS(=O)(=O)c2cccc3nsnc23)cc1`, -1.59% (inactive).
With `Cc1ccc(F)cc1S(=O)(=O)Nc1cccc(C(=O)N2CCCC(C(N)=O)C2)c1` (stereo not given), the activation was 3.39% (inactive).
For the molecule `COc1ccc(SC[C@H](Cc2ccccc2)N2CCN(CCc3ccccc3)CCC2=O)cc1`, the activation was 26.4% (active).
In the case of `COc1ccc(/C=C/C(=O)Nc2ccc(C34CC5CC(CC(O)(C5)C3)C4)cc2)cc1OC` it was 3.53% (inactive).
Consider `COc1ccc2c(CC(=O)NNC(=O)c3ccccc3F)coc2c1`, for which the activation is -0.31% (inactive).
With `COc1cccc(NC(=O)c2ccccc2N(Cc2ccccc2)S(C)(=O)=O)c1`, the activation is -3.67% (inactive).
In the case of `CC(C)NS(=O)(=O)c1ccc(NC(=O)C2CCCCC2)cc1` it was -1.18% (inactive).
As for `CCOC(=O)CC(NC(=O)C1c2ccccc2Oc2ccccc21)c1ccc(C)cc1` (stereo not given), the activation was -2.87% (inactive).
For `CCOC(=O)C1(CC2CCCCO2)CCN(Cc2nc(-c3cccs3)oc2C)CC1` (stereo not given) the value was 45.6% (active).
For `Cc1ccc(N=C2NC(=O)c3cccc([N+](=O)[O-])c32)cc1`, the activation was -1.31% (inactive).
In the case of `CN(CC(=O)NCc1cccnc1)S(=O)(=O)c1cc(Cl)ccc1Cl`, the activation is -3.02% (inactive).
In the case of `Clc1ccc(-c2cc(-c3ccccn3)on2)c(Cl)c1` it was -0.72% (inactive); in that of `CC(C)N(Cc1nnc(-c2ccccc2Br)o1)C(=O)c1cc(Cl)nc2ccccc12`, -1.2% (inactive); in that of `CCOc1ccc(-c2c(C)n([O-])c3c([n+]2=O)CCCC3)cc1`, -0.63% (inactive).
As for `CC(OC(=O)c1ccc([N+](=O)[O-])cc1)C(=O)NCC1CCCCC1` (stereo not given), the activation was 0.26% (inactive).
In the case of `Cc1cc(C)cc(C(=O)N(CCc2ccccc2)C2=CC3CCC(C2)N3C)c1` (stereo not given) it was 104% (active); in that of `O=C(NC1CCC(O)CC1)c1ccc(S(=O)(=O)NCc2ccco2)cc1` (stereo not given), -2.16% (inactive).
In the case of `CN(Cc1ccc(F)cc1)C(=O)CN1C(=O)c2ccccc2S1(=O)=O` it was -2.95% (inactive); in that of `COCCNC(=O)C(c1ccc(C)cc1)N(C(=O)CCC(=O)Nc1ccccn1)c1cccc(C)c1` (stereo not given), -0.25% (inactive); in that of `CCNS(=O)(=O)c1ccc(NC(=O)Nc2cccc(OC)c2)cc1`, 62.3% (active).
In the case of `Clc1ccc(C2[C@H]3CN(CC4CCCCC4)[C@H](c4ccccc4)C34CC2(c2cccnc2)C4)cn1` (stereo not given in full) it was -1.67% (inactive); in that of `O=C(Cc1ccc(S(=O)(=O)N2CCOCC2)s1)N1CCN(c2ccc(C(F)(F)F)cc2[N+](=O)[O-])CC1`, -0.92% (inactive).
Turning to `CCSC1=C(C#N)C(=O)n2c1cc1c2CCCC1`, the activation is -1.61% (inactive).
For `COc1ccc(CNC(=O)c2cc(C(=O)C3CC3)c[nH]2)cc1` the value was -1.28% (inactive); for `O=C(COc1ccc2ccc(=O)oc2c1)NCC(O)c1ccccc1` (stereo not given), -1.9% (inactive).
Turning to `COc1ccc(CSc2nnnn2-c2ccc(C(=O)O)cc2)cc1`, the activation was -1.43% (inactive).
Regarding `CC(C)(C)NS(=O)(=O)c1ccc(NC(=O)C2CCCO2)cc1` (stereo not given), the activation was 0.39% (inactive).
In the case of `COc1cc(/C=N/NC(=O)Nc2ccccc2)ccc1OCCOc1ccccc1C` it was 28% (active).
As to `CC(CNc1ccc([N+](=O)[O-])c2cccnc12)Nc1c([N+](=O)[O-])cc(C(F)(F)F)cc1[N+](=O)[O-]` (stereo not given), the activation was 0.2% (inactive).
For `COc1ccc(OC)c(CN2CCN(C(=O)CNC(=O)c3cc(C)cc(C)c3)CC2)c1` the value was -5.2% (inactive); for `C=C(C)COc1ccc(-c2n[nH]c(C)c2-c2ccccc2)c(O)c1`, 20.9% (active); for `CCOC(=O)c1ccccc1OC(=O)Oc1ccccc1C(=O)OCC`, -2.83% (inactive).
For `CCOC(=O)c1c(C)[nH]c2c1-c1ccccc1C(=O)C2=O` the value was 22.6% (active).
In the case of `O=C(NCc1ccccn1)Nc1ccc(Cl)cc1` it was -2.12% (inactive).
For `CC(NC(=O)Nc1ccccc1)C(c1cccs1)N1CCN(c2ccccc2)CC1` (stereo not given), the activation is -1.69% (inactive).
For `CC(=O)c1ccc(S(=O)(=O)Nc2ccc(C(=O)NCC(c3ccccc3)N(C)C)cc2)cc1` (stereo not given) the value was 0.68% (inactive); for `COc1cc(C(=O)OCC(=O)NC23CC4CC(CC(C4)C2)C3)cc(OC)c1OC`, -1.44% (inactive).
For `CNC(=O)NC(=O)C(C)N1CCN(C/C=C/c2ccccc2)CC1` (stereo not given) the value was 0.24% (inactive).
As for `CN1C(CC(=O)Nc2ccc(Br)cc2)c2ccccc2CC1(C)C` (stereo not given), the activation is 77.8% (active).
For `Cc1ccc(S(=O)(=O)NC(C)C(=O)Nc2ccccc2C(=O)N2CCCC2)cc1` (stereo not given) the value was 2.72% (inactive); for `CCn1nnnc1SCC(=O)Nc1ccc(N(C)C)cc1`, -1.37% (inactive).
For `COc1cccc(-n2c(SCC(=O)NC3CCCCC3)nc3n[nH]c(C)c3c2=N)c1` the value was 0.14% (inactive).
In the case of `Cc1ccc(CN(C(=O)c2sc3ccccc3c2Cl)C2CCS(=O)(=O)C2)cc1` (stereo not given) it was 26.2% (active); in that of `CC(OC(=O)/C=C/c1ccccc1)C(=O)NC1CCCCC1C` (stereo not given), -0.81% (inactive).

The values above are taken from PubChem BioAssay AID504326 (The Scripps Research Institute Molecular Screening Center, 2011).
